According to PubChem BioAssay (Tox21):
Results filed as inconclusive are left out. A call without a number means that no potency is given here. Activity calls are given as the source filed them. Calls come from the whole dose curve; as a rule, active = well fitted curve in the direction sought with a large enough effect in the repeat runs; inconclusive = weak or mixed curves; inactive = no such curve, though single readings can be large; an effect the other way counts as inactive or inconclusive.
Potency is the fitted concentration of half-maximal effect.

Assay: A CellTox Green Cytotoxicity Assay to monitor cytotoxicity in HepG2 cells - 16 hour (AID 1224876); note: nearly all actives have a fitted effect of over 45% in size
Conditions: CellTox Green fluorescence; series mostly up to 76.8 µM
Summary of the method: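 Nonlytic assay: viable cells exclude the dye, so fluorescence scales with cell death. HepG2 at 600 cells/well, compounds added after 5 h, signal read across 40 h.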
With `N#CSCC(=O)O` the Potency was “inactive”. For `CCCN(CCC)C(=O)C(CCC(=O)O)NC(=O)c1ccccc1` (centres undefined), the Potency was “inactive”. In the case of `CCN[C@H]1CN(CCCOC)S(=O)(=O)c2sc(S(N)(=O)=O)cc21`, the Potency is reported as “inactive”. In the case of `Cc1ccc(C=O)s1`, the Potency is reported as 27.5 µM (active). In the case of `OCc1ccccc1O`, the Potency is reported as “inactive”. For `FC(F)(F)C(F)(F)C(F)(F)C(F)(F)C(F)(F)C(F)(F)C(F)(F)C(F)(F)Br`, the Potency was “inactive”. With `ClC(Cl)Cl` the Potency was “inactive”. In the case of `CCCOc1ccc2c(c1)CC[C@@H]1[C@@H]2CC[C@]2(C)C(OC)CC[C@@H]12` (some centres undefined), the Potency is reported as “inactive”. For `CCOC(=O)C1CC(=O)C(=C(O)C2CC2)C(=O)C1` (centres undefined), the Potency was “inactive”. With `CC(=O)Nc1ccc(C)c(Cl)c1` the Potency was “inactive”. For `CCOc1ccc2nc(N)sc2c1`, the Potency was “inactive”. With `CC(=O)OC(C)OC(C)=O` the Potency was “inactive”. With `CN(C)Cc1ccccc1` the Potency was “inactive”. For `COc1ccc(S(=O)(=O)Nc2nnc(CC(C)C)s2)cc1`, the Potency was “inactive”. With `O=c1[nH]cnc2c1ncn2[C@@H]1O[C@H](CO)[C@@H](O)[C@H]1O` the Potency was “inactive”.

Assay: qHTS RealTime-Glo MT Cell Viability Assay in HepG2 cells - 32 hour (AID 1224877); note: nearly all actives have a fitted effect of over 55% in size
Conditions: RealTime-Glo luminescence; series mostly up to 76.8 µM
Summary of the method: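 qHTS, HepG2, 600 cells/well, RealTime-Glo (NanoLuc + prosubstrate) added with cells; 5 h preincubation; DMSO compound addition; 37 C; luminescence at 0/8/16/24/32/40 h.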
For `CN1CCC[C@@H]1Cc1c[nH]c2ccc(CCS(=O)(=O)c3ccccc3)cc12`, the Potency was “inactive”. In the case of `O=Cc1ccc(F)c(Br)c1`, the Potency is reported as “inactive”. In the case of `Cc1ncc(CO)c(CN)c1O`, the Potency is reported as “inactive”. In the case of `N#CSCC(=O)O`, the Potency is reported as “inactive”. In the case of `CCCN(CCC)C(=O)C(CCC(=O)O)NC(=O)c1ccccc1` (centres undefined), the Potency is reported as “inactive”. For `CCN[C@H]1CN(CCCOC)S(=O)(=O)c2sc(S(N)(=O)=O)cc21`, the Potency was “inactive”. With `Cc1ccc(C=O)s1` the Potency was “inactive”. In the case of `COC(=O)C(C)O` (centres undefined), the Potency is reported as “inactive”. For `CCOC(=O)NCCC[Si](OCC)(OCC)OCC`, the Potency was “inactive”. For `OCc1ccccc1O`, the Potency was “inactive”. For `O=C(C(Cl)Cl)N1CCOC12CCCCC2`, the Potency was “inactive”. In the case of `CCN(CC)C(=O)N(CC)CC`, the Potency is reported as “inactive”. With `O=C1CCCc2ccccc21` the Potency was “inactive”. With `COc1ccccc1N1CCN(CCCNc2cc(=O)n(C)c(=O)n2C)CC1` the Potency was “inactive”. With `CC(=O)O[C@H]1CC[C@@]2(C)C(=CC[C@@H]3[C@@H]2CC[C@]2(C)C(C(C)=O)=CC[C@@H]32)C1` the Potency was “inactive”. With `FC(F)(F)C(F)(F)C(F)(F)C(F)(F)C(F)(F)C(F)(F)C(F)(F)C(F)(F)Br` the Potency was “inactive”. With `Cn1cnc2c(F)c(Nc3ccc(Br)cc3Cl)c(C(=O)NOCCO)cc21` the Potency was 535 nM (active). With `ClC(Cl)Cl` the Potency was “inactive”. In the case of `CCCOc1ccc2c(c1)CC[C@@H]1[C@@H]2CC[C@]2(C)C(OC)CC[C@@H]12` (some centres undefined), the Potency is reported as “inactive”. For `CCN(CC)CC1CCCCN1CC(=O)N1c2ccccc2C(=O)Nc2cccnc21` (centres undefined), the Potency was “inactive”. In the case of `O=C(Cl)c1cccc([N+](=O)[O-])c1`, the Potency is reported as “inactive”. With `Cc1cc(NS(=O)(=O)c2ccc(N)cc2)nc(C)n1` the Potency was “inactive”. In the case of `CCCCCCC`, the Potency is reported as “inactive”. For `CCOC(=O)C1CC(=O)C(=C(O)C2CC2)C(=O)C1` (centres undefined), the Potency was “inactive”. In the case of `CC(=O)Nc1ccc(C)c(Cl)c1`, the Potency is reported as “inactive”. For `CCCCCCCCc1ccc(S(=O)(=O)O)cc1`, the Potency was “inactive”. With `CCOC(=O)C(Br)c1ccccc1` (centres undefined) the Potency was “inactive”. For `CCOc1ccc2nc(N)sc2c1`, the Potency was “inactive”. With `CCCC(CCC)(C(=O)OCC)C(=O)OCC` the Potency was “inactive”. In the case of `CCC/C=C/CO`, the Potency is reported as “inactive”. In the case of `CC(=O)OC(C)OC(C)=O`, the Potency is reported as “inactive”. With `OC[C@H]1O[C@@H](O[C@H]2[C@H](O)[C@@H](O)[C@H](O)O[C@@H]2CO)[C@H](O)[C@@H](O)[C@H]1O` the Potency was “inactive”. For `CC(C)S`, the Potency was “inactive”. In the case of `Clc1cccc(-c2cc(Cl)cc(Cl)c2)c1`, the Potency is reported as “inactive”. In the case of `CCC1(C)NC(=O)NC1=O` (centres undefined), the Potency is reported as “inactive”. For `CCN(CC)CCNC(=O)COc1ccc(Cl)cc1`, the Potency was “inactive”. For `CN(C)Cc1ccccc1`, the Potency was “inactive”. In the case of `COc1ccc(S(=O)(=O)Nc2nnc(CC(C)C)s2)cc1`, the Potency is reported as “inactive”. In the case of `O=c1[nH]cnc2c1ncn2[C@@H]1O[C@H](CO)[C@@H](O)[C@H]1O`, the Potency is reported as “inactive”.
